The source of these data is PubChem BioAssay.

SMILES strings stand for the structures. Active and inactive are the calls of the source.

Test [1] concerns PRMT1 (protein arginine N-methyltransferase 1). The test is described as follows: PRMT1 binders on small-molecule microarrays, primary screen, biochemical, small-molecule microarray, 635 nm fluorescence (AID 1088).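 Note: binding of Prmt1 protein to compounds spotted on small-molecule microarray slides.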 The note with it: small-molecule microarray binding, higher = more signal.
Test [2] can be described thus: yeast growth modulation, basal conditions, primary screen, YJM789 clinical isolate, OD600, 24 h (AID 1089).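 Note: growth of clinical yeast isolate S. cerevisiae YJM 789 seeded 1000 cells per well; test concentration not given here.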 Conditions: S. cerevisiae YJM789 growth, higher = more signal, called active from +8 up or from −8 down.
A short description of test [3]: fission yeast growth modulation, primary screen, strain 972, OD600, 24 h, no modulator (AID 1090).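 Note: basal condition with compound alone and no growth modifier present; test concentration not given here.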 The note with it: S. pombe 972 growth, higher = more signal, called active from +8 up or from −8 down.
Test [4] is described as follows: S. cerevisiae growth modulation with rapamycin, primary screen, strain BY4716, OD600, 96 h (AID 1091). Note: test concentration not given here. Conditions: higher = more signal, called active from +8 up or from −8 down.
The target in test [5] is Torsin-1A-interacting protein 2 (Homo sapiens) (UniProt Q8NFQ8). In words: LULL1 binders on small-molecule microarray, primary screen, cell lysate, human LULL1 lysate, 635/667 nm fluorescence (AID 1092).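 Note: probe is lysate of COS7 cells overexpressing human LULL1; score merges per-feature 667 nm fluorescence with signal-to-noise.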 The note with it: hLULL1 lysate binding, 635 nm fluorescence, higher = more signal.
Test [6] is described as follows: E. coli growth modulation, two-sided OD650, primary screen, E. coli filamentation project, strain DRC41, 24 h (AID 1093).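 Note: MC1000 strain lacking acrAB efflux and sulA so SOS filamentation is blocked; test concentration not given here.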 Conditions: OD650, 24 h, higher = more signal, called active from +8 up or from −8 down.
A short description of test [7]: small-molecule microarray binders of probe aLefty2, primary screen, biochemical, biotinylated probe, 635/667 nm fluorescence (AID 1094).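 Note: score merges spot fluorescence near 667 nm with spot signal-to-noise ratio.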 The note with it: higher = more signal.
Test [8] deals with Noggin (protein binding on small-molecule microarray). The test is described as follows: Noggin binders on small-molecule microarray, primary screen, biochemical, 635/667 nm fluorescence (AID 1095).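 Note: score merges 667 nm feature fluorescence with signal to noise over triplicate slides.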 Conditions: 635 nm fluorescence, higher = more signal.
In test [9] the target is Neurogenic locus notch homolog protein 3 (Homo sapiens) (UniProt Q9UM47). In words: NOTCH3 binders on small-molecule microarray, primary screen, biochemical, 635/667 nm fluorescence (AID 1096). The note with it: NOTCH3 binding, 635 nm fluorescence, higher = more signal.
Test [10] is described as follows: small-molecule microarray binders of probe aEGFR, primary screen, biochemical, biotinylated probe, 635/667 nm fluorescence (AID 1097).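 Note: probe is a biotinylated anti-EGFR antibody binding compounds printed on slides; score combines fluorescence near 667 nm and signal to noise of each spot.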 The note with it: higher = more signal.

Sequence of Neurogenic locus notch homolog protein 3 (Homo sapiens) (Q9UM47 whole entry, looked up): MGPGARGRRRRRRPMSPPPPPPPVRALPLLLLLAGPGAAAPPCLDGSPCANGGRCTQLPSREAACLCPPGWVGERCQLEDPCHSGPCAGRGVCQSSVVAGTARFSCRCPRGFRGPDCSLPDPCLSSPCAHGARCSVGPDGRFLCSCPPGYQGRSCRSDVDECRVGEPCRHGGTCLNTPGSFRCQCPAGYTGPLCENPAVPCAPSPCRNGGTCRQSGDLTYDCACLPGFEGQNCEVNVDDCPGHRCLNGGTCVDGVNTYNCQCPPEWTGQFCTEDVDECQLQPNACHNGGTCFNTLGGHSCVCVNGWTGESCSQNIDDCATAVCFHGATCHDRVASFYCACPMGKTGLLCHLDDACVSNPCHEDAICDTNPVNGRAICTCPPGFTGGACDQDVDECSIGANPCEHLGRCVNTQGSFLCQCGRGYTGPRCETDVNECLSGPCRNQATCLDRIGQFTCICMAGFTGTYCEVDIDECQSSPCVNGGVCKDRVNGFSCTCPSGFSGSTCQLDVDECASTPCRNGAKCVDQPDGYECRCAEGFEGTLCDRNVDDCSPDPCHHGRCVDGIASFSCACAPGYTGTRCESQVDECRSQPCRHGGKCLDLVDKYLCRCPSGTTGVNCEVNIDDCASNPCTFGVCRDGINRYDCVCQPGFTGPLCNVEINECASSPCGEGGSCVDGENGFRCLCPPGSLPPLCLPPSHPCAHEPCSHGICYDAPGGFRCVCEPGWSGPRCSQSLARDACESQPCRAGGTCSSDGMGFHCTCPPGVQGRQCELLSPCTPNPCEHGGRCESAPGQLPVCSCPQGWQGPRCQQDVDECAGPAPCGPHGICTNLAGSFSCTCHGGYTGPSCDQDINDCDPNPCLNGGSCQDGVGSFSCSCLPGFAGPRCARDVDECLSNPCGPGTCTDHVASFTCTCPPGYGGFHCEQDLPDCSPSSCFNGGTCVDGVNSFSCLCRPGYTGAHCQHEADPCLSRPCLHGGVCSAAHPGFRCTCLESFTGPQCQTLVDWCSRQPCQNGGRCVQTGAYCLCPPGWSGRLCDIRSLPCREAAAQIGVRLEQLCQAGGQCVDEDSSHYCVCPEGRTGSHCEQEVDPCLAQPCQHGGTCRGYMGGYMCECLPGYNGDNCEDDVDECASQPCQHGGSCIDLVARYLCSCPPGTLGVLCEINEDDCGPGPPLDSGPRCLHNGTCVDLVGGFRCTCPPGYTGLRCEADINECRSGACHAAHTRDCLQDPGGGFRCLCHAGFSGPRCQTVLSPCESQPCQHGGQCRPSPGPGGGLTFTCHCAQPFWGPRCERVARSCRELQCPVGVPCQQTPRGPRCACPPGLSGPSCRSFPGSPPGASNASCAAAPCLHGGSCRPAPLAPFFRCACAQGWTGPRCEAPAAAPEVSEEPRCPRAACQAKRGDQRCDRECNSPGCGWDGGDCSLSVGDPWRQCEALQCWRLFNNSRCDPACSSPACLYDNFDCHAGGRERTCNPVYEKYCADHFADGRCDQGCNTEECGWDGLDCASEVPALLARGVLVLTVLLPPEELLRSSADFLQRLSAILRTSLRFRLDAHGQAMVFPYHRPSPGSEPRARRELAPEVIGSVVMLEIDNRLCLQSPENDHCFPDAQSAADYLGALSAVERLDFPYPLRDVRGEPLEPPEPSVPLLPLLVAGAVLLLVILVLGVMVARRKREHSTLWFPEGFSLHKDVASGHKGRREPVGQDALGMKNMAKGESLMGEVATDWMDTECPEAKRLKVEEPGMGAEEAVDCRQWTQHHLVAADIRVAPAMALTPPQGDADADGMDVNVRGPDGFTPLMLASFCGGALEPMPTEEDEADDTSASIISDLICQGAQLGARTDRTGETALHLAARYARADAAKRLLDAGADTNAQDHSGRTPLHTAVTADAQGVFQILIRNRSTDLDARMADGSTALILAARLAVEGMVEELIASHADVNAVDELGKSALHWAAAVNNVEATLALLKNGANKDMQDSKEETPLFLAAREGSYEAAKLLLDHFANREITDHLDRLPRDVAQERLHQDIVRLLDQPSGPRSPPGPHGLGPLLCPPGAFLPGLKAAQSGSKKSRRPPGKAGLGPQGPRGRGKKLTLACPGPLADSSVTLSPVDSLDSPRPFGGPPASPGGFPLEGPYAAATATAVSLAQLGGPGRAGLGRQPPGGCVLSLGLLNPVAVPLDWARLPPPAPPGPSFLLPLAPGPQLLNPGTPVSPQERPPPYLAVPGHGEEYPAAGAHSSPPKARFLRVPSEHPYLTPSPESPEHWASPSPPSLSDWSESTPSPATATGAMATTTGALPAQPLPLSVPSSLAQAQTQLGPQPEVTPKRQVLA
Sequence of Torsin-1A-interacting protein 2 (Homo sapiens) (Q8NFQ8 whole entry, looked up): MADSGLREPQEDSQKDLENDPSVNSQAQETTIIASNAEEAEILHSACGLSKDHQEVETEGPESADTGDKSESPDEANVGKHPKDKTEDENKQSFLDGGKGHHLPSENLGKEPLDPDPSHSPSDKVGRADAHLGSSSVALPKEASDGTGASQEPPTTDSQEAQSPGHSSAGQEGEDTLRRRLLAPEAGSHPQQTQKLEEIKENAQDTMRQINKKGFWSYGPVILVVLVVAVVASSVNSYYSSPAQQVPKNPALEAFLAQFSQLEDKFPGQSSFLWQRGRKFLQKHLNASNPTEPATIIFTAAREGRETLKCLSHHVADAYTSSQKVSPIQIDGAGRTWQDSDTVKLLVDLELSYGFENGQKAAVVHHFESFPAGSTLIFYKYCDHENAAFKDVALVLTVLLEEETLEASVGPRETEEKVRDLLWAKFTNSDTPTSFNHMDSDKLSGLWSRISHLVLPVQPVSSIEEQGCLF

Turning to `CO[C@H]1O[C@H](CO)[C@@H](OC(=O)CCc2ccccc2)[C@@H]2OC(=O)[C@@H](Cc3ccccc3)C/C=C/C[C@H](Cc3ccccc3)C(=O)O[C@@H]12`, the composite z-score in test [1] is 1.35; in test [5], 1.25; in [7] it was -0.119; in test [8], 0.435; in test [9], 0.922; in test [10], -0.067. The z-score was -0.0668 (inactive) in test [2], 0.0286 (inactive) in test [3], 5.61 (inactive) in test [4] and 0.241 (inactive) in test [6].

In the case of `CCCCC(CC)C(O)C1C=CC2C(=O)N(c3ccccc3)C(=O)C2N1Nc1ccccc1F` (stereo not given), the composite z-score in test [1] is 1.53; in test [5], 2.64; in test [7] it was 0.222; in test [8], 0.0782; in test [9] it was 0.822; in test [10], -0.162. Besides, the z-score in test [2] is -0.802 (inactive); in [3], 1.53 (inactive); in test [4], 0.314 (inactive); in test [6] it was 0.379 (inactive).

As for `CC(C)(C)OC(=O)CC[C@@]1(C(=O)NCC(O)CO)N=C(c2ccc(OCCCO)cc2)O[C@@H]1c1ccccc1CN=[N+]=[N-]` (stereo not given in full), the composite z-score in test [1] is 0.782; in test [5] it was 2.89; in test [7] it was -0.0691; in [8] it was 0.153; in test [9], 0.558; in test [10], -0.0229. Further, the z-score in test [2] is -0.614 (inactive); in test [3] it was 0.0076 (inactive); in test [4], -0.753 (inactive); in test [6], 0.188 (inactive).

With `C#Cc1cc2ccccc2oc1=O`, the composite z-score was 0.914 in test [1]; 0.969 in test [5]; -0.313 in [7]; -2.71 in test [8]; -1.32 in test [9]; -0.325 in test [10]. For the same molecule, the z-score in [2] is -1.81 (inactive); in test [3], -7.83 (inactive); in [4], -1.11 (inactive); in test [6] it was -1.45 (inactive).

Take `COCCOC(=O)N1C(=O)[C@@]2(c3ccccc31)[C@H](C(=O)NC[C@H](O)c1ccccc1)[C@H]1C(=O)O[C@H](c3ccccc3)[C@H](c3ccccc3)N1[C@@H]2c1ccc(O)cc1`: the composite z-score in [1] was 1.53; in test [5] it was 3.01; in test [7], -0.109; in [8], 0.915; in test [9], 1.05; in [10] it was 0.569. The z-score in [2] is 0.787 (inactive); in [3] it was 0.259 (inactive); in test [4] it was 2.83 (inactive); in [6] it was 1.14 (inactive).

For `COC(=O)[C@@H]1N=C(c2ccc(OCCCO)cc2)O[C@@H]1C`, the composite z-score was 1.28 in test [1]; -0.0276 in [5]; 0.0539 in test [7]; 0.0641 in [8]; 0.0599 in [9]; -0.0465 in [10]. Further, the z-score was 0.464 (inactive) in [2], -0.0679 (inactive) in [3], -0.184 (inactive) in test [4] and 0.98 (inactive) in test [6].

On to `COc1ccc(C#Cc2ccc3c(c2)[C@]2(C(=O)N3)[C@H](c3ccc(O)cc3)N3[C@H](c4ccccc4)[C@H](c4ccccc4)OC(=O)[C@H]3[C@@H]2C(=O)Nc2nc3ccccc3s2)cc1`, for which the composite z-score is 1.55 in test [1]; 3.07 in test [5]; 0.334 in test [7]; 0.46 in test [8]; 1.05 in [9]; 0.484 in test [10]. Further, the z-score in [2] was 1.51 (inactive); in [3], -0.924 (inactive); in [4], -0.221 (inactive); in [6], 1.92 (inactive).
